Inconclusive results are not listed. Unmarked numbers belong to inactive results. The source made the active and inactive calls. The call rests on the fitted dose curve; in most records, active means well fitted inhibition curve with a large enough effect; inconclusive means small, poorly fitted or top-dose-only effect; inactive means flat fitted curve, though single readings scatter.

Our source for the Potency and max response values is PubChem BioAssay (NCATS).
On the % scale 0 is the no-effect control and ±100 the full control effect; potency means the concentration at half of the fitted maximal effect.

For the assay, the system named is HaCat. The experiment in a line: Cytotoxic Profiling of Annotated Libraries Using Quantitative High-Throughput Screening (AID 1296008). Further: nearly all actives have a fitted effect of over 60% in size. As to conditions: Five cell lines viability, CellTiter-Glo ATP luminescence, 48-72 h; max response: active compounds read low. In short, it runs like this: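 Compounds were pin-transferred onto cells and incubated 48 or 72 hr at 37 degree Celsius, 95% humidity. CellTiter-Glo was added, plates sat 10 min at room temperature, then ATP-coupled luminescence was imaged as the viability read-out.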
For the compound `C=C1C(=O)O[C@@H]2C[C@H](C)[C@@H]3CC(=O)C(C)=C3C[C@H]12`, the Potency was 14.6 µM (active).

On to `Fc1ccc(-c2nc(C3CCNCC3)sc2-c2ccnc(NC3CC3)n2)cc1`, for which the Potency was 5.17 µM (active).

On to `COC1CC/C=C(\C)C(=O)Nc2cc(O)cc(c2)CC(C)CC(OC)C(O)C(C)/C=C(\C)C1OC(N)=O` (stereo not given), for which the Potency was 7.09 µM (active).

`CC(C)C[C@@H]1NC(=O)[C@@H](Cc2ccccc2)NC(=O)C(CCCCCC(=O)C2CO2)NC(=O)[C@@H]2CCCCN2C1=O` (stereo not given in full): the Potency was 3.17 µM (active).

For the compound `COc1cc2nc(C3CC3)nc(N3CCN(c4ccccc4OC)CC3)c2cc1OC`, the max response was -4.62%.
